Experimental data reported in PubChem BioAssay AID1159569 (Broad Institute, 2015).
Results with a measured potency or affinity are listed apart. Records with an inconclusive call do not appear. Unmarked numbers belong to inactive results. No rule for the calls is given here.

assay: toxicity to human HepG2 hepatoma cells – cell-based, plate reader, dry powder samples, cytotoxicity control, dose response (AID 1159569); conditions: HepG2 cytotoxicity counterscreen; series mostly up to 50 µM; activity change, negative = cytotoxicity: at the top concentration

For `CC(C)(C)[S@](=O)N1Cc2cc(C(=O)N[C@@H]3CCN(Cc4ccccc4)C3)nc(-c3cccc(-c4cccnc4)c3)c2[C@@H]1CCO`, the “activity change, negative = cytotoxicity” value was 4.18% [at 18 µM].

Going from `COc1ccc(-c2ccc([C@H]3[C@H](C#N)N(C(=O)c4cccc(F)c4)[C@H]3CO)cc2)cc1` to `Cc1ccc(-c2ccccc2[C@H]2[C@@H](C#N)N(C(=O)c3cccc(F)c3)[C@H]2CO)cc1`, the “activity change, negative = cytotoxicity” value rises from -21.9% to -18.3%.

Compared with `CC(C)(C)S(=O)N1Cc2cc(C(=O)NCc3ccc(Oc4ccccc4)cc3)nc(-c3cccc(-c4cccc(F)c4)c3)c2[C@@H]1CCO` (stereo partly specified), `COc1cccc(-c2cccc(-c3nc(C(=O)NCc4ccc(Oc5ccccc5)cc4)cc4c3[C@@H](CCO)N(S(=O)C(C)(C)C)C4)c2)c1` (stereo partly specified) is lower in “activity change, negative = cytotoxicity” value: 2.11% for the first, -3.88% for the second.

Going from `OC[C@H]1CC[C@@H]2O[C@H](CCc3ccc(C#CCc4ccccc4)cc3)[C@H](n3cc(-c4ccccc4)nn3)C[C@@H]2O1` to `O=C(Nc1ccccc1)N1CCCCN2[C@H](CO)[C@H](c3ccc(C#Cc4cccnc4)cc3)[C@@H]2C1`, the “activity change, negative = cytotoxicity” value rises from -31.8% to -1.87%.

First: CCCNC(=O)N1[C@H](C#N)[C@H](c2ccc(C#Cc3cccc(F)c3)cc2)[C@H]1CO
Second: COc1cccc(C#Cc2ccc([C@H]3[C@@H](CO)N(C(=O)C4CCC4)[C@H]3C#N)cc2)c1
The “activity change, negative = cytotoxicity” value of the first is lower: -49.6% for the first, -47.8% for the second.

First: COc1ccc(S(=O)(=O)Nc2ccc3c(c2)CC(=O)N([C@H](C)CO)C[C@H](C)[C@H](CN(C)S(=O)(=O)c2ccc(C)cc2)O3)cc1
Second: C[C@H]1CN([C@@H](C)CO)C(=O)c2c(c3ccccc3n2C)-c2ccccc2CO[C@@H]1CN(C)S(=O)(=O)c1ccc(F)cc1
The “activity change, negative = cytotoxicity” value of the first is higher: -7.31% for the first, -19% for the second.

First: COc1ccccc1S(=O)(=O)N(C)C[C@@H]1OCc2ccccc2-c2c(n(C)c3ccccc23)C(=O)N([C@@H](C)CO)C[C@@H]1C
Second: C[C@H]1CN([C@@H](C)CO)C(=O)c2c(c3ccccc3n2C)-c2ccccc2CO[C@@H]1CN(C)C(=O)Nc1cccc(C(F)(F)F)c1
The “activity change, negative = cytotoxicity” value of the first is higher: -23.5% for the first, -53.7% for the second.

First: CC(C)NC(=O)Nc1ccc2c(c1)C(=O)N(C)[C@H]1CC[C@H](CC(=O)Nc3ccccc3)O[C@H]1CO2
Second: CO[C@@H]1CN(C)C(=O)c2ccc(NC(=O)Nc3ccccc3F)cc2OC[C@@H](C)N(Cc2ccccc2F)C[C@H]1C
The “activity change, negative = cytotoxicity” value of the first is higher: -9.14% for the first, -9.48% for the second.

Compared with `CCCC#Cc1ccc2c(c1)O[C@H](CN(C)C(=O)Nc1ccc(OC)cc1)[C@H](C)CN([C@H](C)CO)S2(=O)=O`, `C[C@@H]1CN([C@@H](C)CO)C(=O)c2cccc(NC(=O)C3CC3)c2O[C@@H]1CN(C)C(=O)Nc1ccc(C(F)(F)F)cc1` is higher in “activity change, negative = cytotoxicity” value: -25.5% for the first, -8.27% for the second.

First: COc1ccc2c3c([nH]c2c1)[C@H](CO)NCC31CCN(C(=O)Nc2ccc3c(c2)OCO3)CC1
Second: COc1cccc(CN2CC3(CCN(Cc4ccccn4)CC3)c3c([nH]c4cc(OC)ccc34)[C@@H]2CO)c1
The “activity change, negative = cytotoxicity” value of the first is higher: -12.1% for the first, -31% for the second.

Going from `CCCC(=O)N1CC2(C1)CN(S(=O)(=O)c1ccc(C)cc1)[C@@H](CO)c1[nH]c3cc(OC)ccc3c12` to `COc1ccc(NC(=O)N2CC3(C2)CN(C(=O)C2CCC2)[C@H](CO)c2c3c3ccc(OC)cc3n2C)cc1`, the “activity change, negative = cytotoxicity” value rises from -20.5% to -15.6%.

First: COc1ccc2c3c(n(C)c2c1)[C@@H](CO)N(C(=O)C1CC1)CC31CN(C(=O)Nc2cccc(F)c2)C1
Second: COc1ccc(-c2ccccc2[C@H]2[C@@H](C#N)N(C(=O)C3CCCCC3)[C@H]2CO)cc1
The “activity change, negative = cytotoxicity” value of the first is higher: 4.26% for the first, -11.1% for the second.

Compared with `Cc1nc(N2[C@H](CO)[C@H](c3ccccc3)[C@H]2CNCC2CCCC2)sc1C`, `COc1ccc(NC(=O)N2CCCCN3[C@@H](CO)[C@H](c4ccc(C#Cc5ccccn5)cc4)[C@@H]3C2)cc1` is higher in “activity change, negative = cytotoxicity” value: -35.8% for the first, -6.45% for the second.

Compared with `O=C(c1cccc(F)c1)N1CC(=O)N2[C@H](C1)[C@@H](c1ccc(-c3cccnc3)cc1)[C@@H]2CO`, `CCc1csc(N2[C@H](C#N)[C@H](c3ccccc3-c3ccc(F)cc3)[C@H]2CO)n1` is lower in “activity change, negative = cytotoxicity” value: -4.42% for the first, -23.6% for the second.

Compared with `C[C@@H]1CN([C@@H](C)CO)C(=O)c2cccc(NC(=O)c3ccc(-c4nccs4)cc3)c2O[C@H]1CN(C)Cc1ccc(Cl)c(Cl)c1`, `C[C@H]1CN([C@@H](C)CO)C(=O)c2cc(NC(=O)Nc3ccc(C(F)(F)F)cc3)ccc2O[C@@H]1CN(C)C(=O)Nc1cccc2ccccc12` is higher in “activity change, negative = cytotoxicity” value: -9.23% for the first, 2.11% for the second.

Compared with `CCCNC(=O)c1cc2c(c(-c3cccc(-c4cc5ccccc5o4)c3)n1)[C@H](CCO)N(C(=O)NC(C)C)C2`, `C[C@@H](NC(=O)C[C@H]1C[C@@H]2c3cc(NS(=O)(=O)c4ccc(F)cc4)ccc3O[C@@H]2[C@H](CO)O1)c1ccccc1` is higher in “activity change, negative = cytotoxicity” value: -31.5% for the first, -16.7% for the second.
